Here are results for 60 compounds from ChEMBL document CHEMBL3988442, “University of Dundee, Small-Polar-MMV Screening Library” (2021).

Molecules are shown by their SMILES. Screen size: about 69,000 compounds; about 950 (1.4%) showed an effect of 50% or more. Many of the other results were omitted from the sample, so strong results are more common in it than they were.

This assay relates to Mycobacterium tuberculosis. Description: Cornell M. t heat shock assay. Also: in the data most compounds retested in dose-response had high values. The class given is functional, organism-based. Also on record: dose or concentration left out as unconfirmed.
`Cc1ccc(-c2cn[nH]c2C2CCCN(c3ncccn3)C2)cc1` (stereo not given): the “Percent Effect” value amounted to -0.9903%. `Cc1ccc(C(=O)N2CCC3(CC2)CN(CCN(C)C)C(=O)O3)c(F)c1`: the “Percent Effect” value worked out at 97.5%.

Take `O=S(=O)(c1ccccc1)N1C(CN2CCOCC2)[C@]2(O)CC[C@H]1CC2` (stereo not given in full): the “Percent Effect” value is listed as -28.69%.

Regarding `O=C(c1ccco1)N1C(CN2CCOCC2)[C@]2(O)CC[C@H]1CC2` (stereo not given in full), the “Percent Effect” value is on record as 30.59%. In the case of `COc1cccc(CN2CCCC2c2ccc[nH]2)c1` (stereo not given), the “Percent Effect” value amounted to -7.682%. The value for `COc1ccc(CN2CCC3(CC2)NC(=O)CC3c2cnn(C)c2)cc1.O=C(O)C(F)(F)F` (stereo not given) was -26.9%. For `Cc1nc2c(Nc3cccc(C#N)c3)nc(N)nc2n1C`, the “Percent Effect” value is recorded as 102.2%. The value for `C=Cc1ccc(CN2C(=O)C3(CCNCC3)Nc3ccccc32)cc1` was 97.35%; that for `COc1coc(C(=O)Nc2nc(-c3ccncc3)cs2)cc1=O` was -11.7%.

Consider `NCC1CN(c2nc(-c3ccccc3)nc3c2CCNCC3)CCO1` (stereo not given), for which the “Percent Effect” value is given as 43.48%.

`O=C(O)C(F)(F)F.O=C(c1ccsc1)N1C[C@H]2CCC[C@@]2(COCc2cccnc2)C1`: the “Percent Effect” value is -16.41%. With `O=C(NCC1CC1)[C@@H]1CCO[C@@H]2CCN(CCc3ccccc3)C[C@H]21.O=C(O)C(F)(F)F`, the “Percent Effect” value is given as -21.47%. Turning to `CCNC(=O)c1ccnc(N2CCCC(COc3ccccc3C)C2)c1` (stereo not given), the “Percent Effect” value is -1.28%. The value for `COc1ccc(CNC(c2cccc(F)c2)c2cnn(C)c2)cc1` (stereo not given) was -3.342%. Turning to `CC1COC2(CCN(C(=O)Cc3ccncc3)CC2)C1.O=C(O)C(F)(F)F` (stereo not given), the “Percent Effect” value came out at 19.29%. Consider `Fc1ccc(CN2CCO[C@H]3[C@H](OCc4ccncc4)CC[C@@H]32)cc1.O=C(O)C(F)(F)F.O=C(O)C(F)(F)F`, for which the “Percent Effect” value is recorded as 22.03%. With `O=C(Nc1ccc(=O)n(Cc2ccccc2Cl)c1)C1CC1`, the “Percent Effect” value is 42.02%. In the case of `Cc1ccc(C(=O)N2CCc3ccc(=O)n(CCN(C)C)c3CC2)o1.O=C(O)C(F)(F)F`, the “Percent Effect” value was -16.57%. In the case of `CCc1cnc(CN(C(C)=O)C2CCN(CCc3ccccn3)C2)o1` (stereo not given), the “Percent Effect” value is given as -12.32%. As to `COCCNC(=O)C(C)N1CCN(C)CC1.O=C(O)C(=O)O` (stereo not given), the “Percent Effect” value came out at 1.358%. Take `CCC1CN(C(=O)c2cccc(O)c2)CCC(=O)N1Cc1ccccc1` (stereo not given): the “Percent Effect” value is listed as 3.275%. On to `Cc1cc(N[C@H]2CCCN(Cc3ccccc3)C2)n2nc(C)cc2n1`, for which the “Percent Effect” value was found to be 37.52%. Regarding `CC(C)=CCN1C(=O)[C@H]2CC[C@@H]1CN(Cc1cccnc1N)C2`, the “Percent Effect” value is 105.7%. In the case of `O=C1N(Cc2ccc(F)c(F)c2)CCCC12CCN(C1CCCC1)C2` (stereo not given), the “Percent Effect” value is on record as 48.94%. `Cl.O=C(C1CCC1)N1C[C@@H](c2ccsc2)[C@@H]2CN(C3CCCCC3)CC[C@@H]21`: the “Percent Effect” value is recorded as -50.24%. With `Cc1ccc(CN2CCC3(C2)C(=O)N(CC(N)=O)c2ccccc23)s1` (stereo not given), the “Percent Effect” value is recorded as -35.1%.

With `CCc1cc(NCCNc2ccncc2C)n2nc(C)c(C)c2n1`, the “Percent Effect” value amounted to 10.67%. As for `CC(N)Cc1ccccc1Sc1ccc(O)cc1.CC(N)Cc1ccccc1Sc1ccc(O)cc1.O=C(O)C(=O)O` (stereo not given), the figure is 54.17%.

In the case of `CCNc1ncc(C(=O)N2CCOC(CCCc3ccccc3)C2)cn1` (stereo not given), the “Percent Effect” value is reported as 13.88%. As for `Cc1cccc(N2CCc3ncc(CNS(C)(=O)=O)n3CC2)n1.O=C(O)C(F)(F)F`, the figure is -36.69%; as for `CCCOC1CCCN(Cc2nc(-c3ccc(F)cc3F)oc2C)C1` (stereo not given), -26.76%; as for `Cc1nc(N2CCCC2)ccc1NCc1ccccn1`, 4.716%. As for `COc1ccc2c(c1)CN(C)C(=O)CCN2CC(O)C(F)(F)F` (stereo not given), the “Percent Effect” value was 35.74%.

Consider `CN1CCN(Cc2cccnc2)C(=O)C12CCN(Cc1ccco1)CC2.O=C(O)C(F)(F)F.O=C(O)C(F)(F)F.O=C(O)C(F)(F)F`, for which the “Percent Effect” value is given as 5.064%. As for `O=S(=O)(CCc1ccccc1)Cc1nc(C2CC2)no1`, the figure is 59.77%. As for `Cn1cc(CNC2CCCOc3c2ccc2ccccc32)cn1` (stereo not given), the figure is 11.28%; as for `CN1Cc2cc(F)ccc2N(CC(C)(C)O)CCC1=O`, 56.09%. Turning to `CC(CNCc1ccc(F)cc1)Oc1ccccn1.Cl` (stereo not given), the “Percent Effect” value is on record as 4.534%. Regarding `Cc1cnc(CN(C)C2CCN(CC(=O)Nc3nncs3)C2)o1.O=C(O)C(F)(F)F` (stereo not given), the “Percent Effect” value is listed as -4.89%.

For `COCc1ncn2c1CN(C(=O)c1ccc3ccccc3n1)CC2.O=C(O)C(F)(F)F`, the “Percent Effect” value turned out to be -56.59%. As to `CC(C)NC(=O)N1CCC2(CCC(=O)N2CCN2CCCC2)CC1.O=C(O)C(F)(F)F`, the “Percent Effect” value is -7.519%.

With `CNC(=O)NCC1CCC2(CCN(C(=O)c3cccnc3)CC2)CO1.O=C(O)C(F)(F)F` (stereo not given), the “Percent Effect” value came to 9.868%. Consider `Cc1csc(NC(=O)Cn2nc(C)ccc2=O)n1`, for which the “Percent Effect” value was found to be -1.06%. The value for `O=C(N[C@@H]1CN(Cc2ccoc2)[C@@H]2CCCO[C@@H]21)C1CC1.O=C(O)C(F)(F)F` was -3.228%; that for `O=C1c2cnc(N3CCC(O)CC3)nc2CN1Cc1cccc(F)c1` was -32.08%; that for `Cc1ncc2c(n1)CN(CCCc1ccccc1)CC2` was 3.621%. The value for `Cl.Cl.O=C(NCc1cncc2c1CCN(C1CCOCC1)C2)c1ccno1` was 18.25%; that for `COCC(=O)N1CCCCC1c1ccnc(Nc2cnccn2)n1` (stereo not given) was -6.25%. Regarding `Cc1nc2[nH]cnc(NCCCN3CCOCC3)c-2n1`, the “Percent Effect” value is -13.88%. The value for `O=C(Cc1ccsc1)N1CCC(n2nc(-c3ccco3)ccc2=O)CC1` was 50.48%; that for `CC(C)n1c2ccccc2c2c1cc(C(=O)NCCO)n2C(=O)N(C)C` was 20.51%; that for `CCN(Cc1ccncc1)C(=O)CCn1c(C)cc2ccccc21` was 10.06%. As for `COCCN1CCC2(CC1)C(=O)Nc1ccc(C(=O)NC(C)C)cc12.O=C(O)C(F)(F)F`, the “Percent Effect” value is given as -30.6%. `CSc1ncccc1C(=O)N1C[C@H]2CC[C@@H]1CN(C(=O)N(C)C)C2`: the “Percent Effect” value was -1.597%. Consider `CCN(Cc1ccc2cccc(O)c2n1)CC1CCCO1` (stereo not given), for which the “Percent Effect” value is 84.2%. On to `Cc1nnc([C@@]23CCO[C@@H]2CCN(S(=O)(=O)c2ccccc2)C3)o1`, for which the “Percent Effect” value is 53.88%.

On to `Cc1ccc(CN(CCCn2ccnc2)Cc2c(F)cccc2F)s1.O=C(O)CC(O)(CC(=O)O)C(=O)O`, for which the “Percent Effect” value came to 103.6%. Consider `Cc1cc(NCc2cccnc2)n2nc(C)cc2n1`, for which the “Percent Effect” value is given as 1.456%. The value for `CC(C)Nc1ccnc(N2Cc3cnc(C(C)(C)C)nc3C2)n1` was 52.72%; that for `COc1ccc(CNC(C)Cn2cccn2)cc1OC` (stereo not given) was -13.02%.
